# The list is not random: actives were taken first. Their share in the collection is about 9.4%.
# SMN2 splice enh: SMN2 splice variant enhancement; AID 1458; 210,000 tested, 2.8% active; HEK293 SMN2-luciferase splicing reporter, luminescence, 30-36 h; Potency, µM (top dose mostly 46.1 µM), actives largely listed as activators; further: nearly all actives have a fitted effect of over 55% in size
#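 HEK293 cells carry an SMN2 […]–luciferase reporter in which exon 7 inclusion puts luciferase in frame. Cells were plated 10-12 h before compound addition, then incubated 30-36 h at 37C. ONE-Glo luminescence was read; sodium butyrate at 4.5 mM final served as control.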
# ELG1 repair inh: inhibitors of ELG1-dependent DNA repair in HEK293T cells | HEK293T ELG1-luciferase reporter, luminescence, 16 h; DNA damage induced by 5-fluorouridine | 330,000 tested, 2.3% active | Potency, µM (titrated, usually from 46.1 µM), usual class: inhibitors; further: nearly all actives have a fitted effect of over 55% in size
#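 HEK293T cells expressing luciferase-tagged ELG1 (2,000/well) received 5-Fluorouridine plus compound or DMSO for 16 hr at 37 °C. Luciferase was read by ONE-Glo luminescence after 30 min at room temperature.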
# Rab9 promoter act: activates the Rab9 promoter | Huh7 Rab9 promoter-luciferase reporter, luminescence, 24 h | 320,000 tested, 2.8% active | Potency, µM (series often up to 9.22 µM), most hits filed as activators | AID 485297; further: nearly all actives have a fitted effect of over 60% in size
#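 Measured in stably transfected Huh7 cells bearing a Rab9 promoter–luciferase construct: 24 h compound treatment at 37 °C, followed by luminescence detection.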
# ELG1 genotoxic: inducers of genotoxicity in HEK293T ELG1-luciferase cells; Potency, µM (top dose mostly 46 µM), actives largely listed as activators; 330,000 tested, 1.3% active; HEK293T ELG1-luciferase reporter, luminescence, 16 h; further: nearly all actives have a fitted effect of over 60% in size
#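 After overnight (16 hr) compound treatment at 37 °C, ELG1-luciferase HEK293T cells were lysed with ONE-Glo; luminescence quantified 30 min later at room temperature.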
# NPC1 promoter act: activates the NPC1 promoter. Huh7 NPC1 promoter luciferase reporter, 24 h. Potency, µM (top dose mostly 9.22 µM), actives largely listed as activators. 320,000 tested, 2.4% active; further: nearly all actives have a fitted effect of over 60% in size
#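 Stable NPC1-promoter luciferase Huh7 line; cpd (DMSO) 24 h, 37 °C, 5% CO2; Amplite luciferase reagent 10 min RT; luminescence readout. qHTS format.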
# FLuc modulator: counter-screen for miR-21 project: firefly luciferase inhibitors or activators | P08659 | purified FLuc, Km substrates, luminescence inhibition | Potency, µM (highest dose often 57.5 µM), most hits filed as inhibitors | 360,000 tested, 6.9% active; further: nearly all actives have a fitted effect of over 55% in size
# Target sequence (P08659 whole entry, looked up): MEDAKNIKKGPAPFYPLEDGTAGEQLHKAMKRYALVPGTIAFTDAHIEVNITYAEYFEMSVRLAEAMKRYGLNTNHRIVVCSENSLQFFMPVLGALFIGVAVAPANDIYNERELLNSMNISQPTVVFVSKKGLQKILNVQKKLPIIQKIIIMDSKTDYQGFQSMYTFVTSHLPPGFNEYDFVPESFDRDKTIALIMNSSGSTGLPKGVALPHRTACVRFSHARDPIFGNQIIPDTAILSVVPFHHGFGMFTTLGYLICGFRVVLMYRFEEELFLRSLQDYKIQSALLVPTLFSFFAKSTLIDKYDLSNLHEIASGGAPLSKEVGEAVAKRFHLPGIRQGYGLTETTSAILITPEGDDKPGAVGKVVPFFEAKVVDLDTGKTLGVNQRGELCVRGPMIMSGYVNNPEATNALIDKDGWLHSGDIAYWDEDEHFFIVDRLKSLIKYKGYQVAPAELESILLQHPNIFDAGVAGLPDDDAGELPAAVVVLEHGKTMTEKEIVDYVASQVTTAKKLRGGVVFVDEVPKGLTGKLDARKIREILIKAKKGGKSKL
#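 Purified P. pyralis luciferase, 10 nM final, with Km-level 10 uM D-luciferin and 10 uM ATP in 50 mM Tris acetate pH 7.5, 10 mM Mg acetate, 0.01% Tween-20, 0.05% BSA; 6-point qHTS titration about 60 µM downward; luminescence read.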
# A number is an active result; i = inactive; ? = inconclusive; nt = no result shown; [ ] = remark or other dose. The call rests on the fitted dose curve; in most records, active means well fitted curve in the direction sought with a large enough effect; inconclusive means small, poorly fitted or top-dose-only effect, or another doubt; inactive means no such curve, though single readings can be large; an effect the other way counts as inactive or inconclusive.
SMILES,SMN2 splice enh,ELG1 repair inh,Rab9 promoter act,ELG1 genotoxic,NPC1 promoter act,FLuc modulator
COc1ccc(-n2cnc3cc(C(=O)NCCC4=CCCCC4)ccc32)cc1,nt,nt,nt,nt,nt,i
Brc1csc(/C=N/Nc2nc3ccccc3s2)c1,2.8µM,?,3.2µM,?,5µM,1.2µM
O=C(CSc1nc2[nH]ncc2c(=O)n1-c1ccccc1Br)NCc1ccccc1Cl,i,i,i,i,i,i
Cc1cccc(NC(=O)Cc2nc(-c3c[nH]c(C(=O)N4CCCC4)c3)cs2)c1,nt,?,i,i,i,i
O=C(Nc1cccc(O)c1)c1cc(-c2ccccc2F)no1,nt,nt,nt,nt,nt,i
O=C(c1cn(-c2ccccc2)nc1-c1cccs1)N1CCN(c2ccccc2)CC1,i,i,i,i,i,?
COCCc1nn2c(=O)cc(COC(=O)C(c3ccccc3)c3ccccc3)nc2s1,nt,nt,nt,nt,nt,i
COc1ccc(/C=C2/C(=O)N(c3ccccc3)N=C2C)cc1Br,nt,?,i,i,i,13.5µM
O=C(Cc1ccccc1)Nc1ccc2c(c1)OC1(CCCC1)O2,nt,?,2.5µM,?,2.5µM,4.8µM
COc1ccccc1C(=O)NNC(=O)c1ccc(Br)o1,nt,?,i,?,?,16.9µM
COc1ccccc1-c1nc2s/c(=C\c3cccs3)c(=O)n2n1,i,?,i,i,i,?
O=C(CC(=O)Nc1ccccc1F)Nc1ccccc1F,nt,i,i,i,i,i
O=C(O)C1CC2(C1)CC(C(=O)O)C2 (configuration not stated),i[9.22 µM],nt,nt,nt,nt,nt
O/N=C/c1ccc(OCC(O)COc2ccc(/C=N/O)cc2)cc1,i,i,i,i,i,15.1µM
Fc1ccc(-n2cc(-c3ccccc3)c3c(NC4CCCCC4)ncnc32)cc1,nt,nt,nt,nt,nt,i
CN1CCC(NC(=O)c2cnn3c2NC(=C2CC2)C=C3C(F)F)CC1,nt,nt,nt,nt,nt,i
Cc1ccc(/C=C/c2nnc(-c3ccccc3)o2)cc1,?,?,1.12µM,?,0.891µM,5.36µM
CC(=O)c1ccc(NC(=O)CN(C)S(=O)(=O)c2cccc3nsnc23)cc1,i,nt,nt,nt,nt,i
O=C(Nc1cccnc1)c1cn(-c2ccccc2)nc1-c1cccs1,i,?,i,i,i,3µM
Cc1ccc(C(=O)CC(=O)COc2ccc(Cl)cc2C)cc1,i,i,i,i,i,i
O=C(N/N=C/c1cccc2ccccc12)c1cc(C2CC2)[nH]n1,nt,i,i,i,i,11µM
CCN(CC)CCCN(C(=O)c1ccco1)c1nc(-c2ccc(Cl)cc2)cs1,nt,i,i,i,i,i
COc1cccc(C(=O)COC(=O)c2cccs2)c1,nt,?,i,?,?,0.48µM
O=C(NC1CC1)c1cc2cc3ccccc3nc2s1,nt,?,3.55µM,?,2.24µM,10.7µM
Cc1nn(-c2ccccc2)c(C)c1/C=N/Nc1nc2ccccc2[nH]1,3.2µM,?,0.5µM,5.2µM,0.71µM,0.85µM
SMILES,SMN2 splice enh,ELG1 repair inh,Rab9 promoter act,ELG1 genotoxic,NPC1 promoter act,FLuc modulator
CC1CN(C(=O)N2CCC(C(=O)NCCCc3ccccc3)CC2)c2cc(Cl)ccc2O1 (configuration not stated),nt,nt,nt,nt,nt,i
CC/C(=N\OC(=O)c1ccc(OC(C)C)cc1)c1ccc(C)cc1,i,i,i,i,i,?
CCOC(=O)Nc1cccc(NC(=O)c2cc(OC)cc(OC)c2)c1,i,15µM,i,i,?,?
O=C(CSc1ccccc1C(=O)N1CCN(c2ccc([N+](=O)[O-])cc2)CC1)N1CCCC1,nt,15µM,nt,i,nt,nt
O=C(N/N=C/c1cccnc1)c1cc(-c2ccccc2)nc2ccccc12,nt,?,i,i,i,11µM
CCOc1ccc(-c2csc(NC(=O)c3cccc(N4C(=O)CCC4=O)c3)n2)cc1,nt,i,i,i,i,9.5µM
Cc1ccc(NC(=O)CN2CCN(Cc3ccccc3)CC2)c(Br)c1,nt,20.6µM,i,i,i,i
CCOC(=O)c1cc(-c2ccncc2)nc2c1c(C)nn2-c1ccccn1,i,23µM,i,i,i,i
Cc1cccc(Nc2nnc(SC/C(O)=C(\C#N)c3nc4ccccc4[nH]3)s2)c1,i,i,i,i,i,17µM
S=C(Nc1ccc(Br)cc1)NC1CCCC1,11µM,?,?,i,i,12µM
NNC(=O)c1ccc[n+](CCc2ccccc2)c1,i[9.22 µM],nt,nt,nt,nt,nt
O=C(CCc1ccccc1)NCc1nc2cccnc2n1Cc1ccc(F)cc1,nt,nt,nt,nt,nt,i
CCN(CC)c1ccc(N=Nc2ncn[nH]2)cc1,13µM,?,2.8µM,?,2.8µM,12µM
CSc1ccccc1C(=O)C1CCCN(C(=O)c2ccc(N3CCOCC3)cc2)C1 (configuration not stated),nt,?,i,i,i,i
CCCCN=c1scc(-c2ccc3c(c2)NC(=O)CO3)n1N=C1CCCC1,i,23µM,i,i,i,i
CN(C)c1ccnc(-c2ccccc2C(F)(F)F)n1,i,nt,nt,nt,nt,nt
COc1cc(C(=O)Nc2ccc3nc4n(c(=O)c3c2)CCCCC4)cc(OC)c1OC,i,?,i,i,i,13µM
S=C(Nc1ccccn1)c1ccccn1,20µM,?,2.5µM,13µM,2.8µM,7.6µM
CCN(CC)S(=O)(=O)c1ccc(Cl)c(NC(=O)COC(=O)c2c(C)noc2C)c1,i,18µM,i,i,i,i
Cc1ccc(C(=O)c2cnc3cc4c(cc3c2S(=O)(=O)c2ccccc2)OCCO4)cc1,i,?,i,i,i,1.7µM
Cc1ccc(NC(=S)Nc2cc(C)on2)cc1,nt,?,2.8µM,?,1.4µM,27µM
COc1ccccc1NC(=O)N(Cc1ccco1)Cc1cc2c(C)ccc(C)c2[nH]c1=O,i,5.2µM,i,i,i,?
COc1cccc(CC(=O)n2nc(N)c3cc4ccc(OC)cc4nc32)c1,i,9.2µM,i,i,i,i
CC(=O)c1ccc(NC(=O)CSc2ccc(-c3sc(C)nc3C)nn2)cc1,nt,18µM,i,i,i,13µM
Cn1cnc2cc(NCc3ccccc3O)ccc21,nt,i,i,i,i,?
SMILES,SMN2 splice enh,ELG1 repair inh,Rab9 promoter act,ELG1 genotoxic,NPC1 promoter act,FLuc modulator
COc1cc(NC(=O)CCNS(=O)(=O)c2ccc3c(c2)CCN3C(=O)C2CC2)cc(OC)c1,nt,nt,nt,nt,nt,i
CCC(=O)N1CCc2cc(Br)cc(S(=O)(=O)NCCc3ccccc3Cl)c21,i,nt,nt,nt,nt,i
COc1ccc(NC(=O)Cn2cnc3ccc(S(=O)(=O)N4CCC(C)CC4)cc3c2=O)cc1Cl,i,nt,nt,nt,nt,i
O=C(Nc1ccc2nc3n(c(=O)c2c1)CCCC3)c1ccccc1F,nt,?,i,i,i,?
O=[N+]([O-])c1ccccc1S(=O)(=O)Nc1cccc(-c2ccc(N3CCCC3)nn2)c1,nt,?,i,?,i,17µM
N=c1oc2cc(O)ccc2cc1C(=O)Nc1ccc(Br)cc1,nt,?,1.41µM,i,1.78µM,2.69µM
N#C/C(=C\c1ccc(OC(=O)c2ccc(Br)s2)cc1)c1nc2ccccc2[nH]1,13µM,?,?,i,?,i
CCCCC(=O)Nc1ccc(NC(=O)c2cc(OC)c(OC)c(OC)c2)cn1,i,i,i,i,i,i

# Bioassay records as filed in PubChem.
